Holding throughout (assay): DAPPL (digital affinity profiling via proximity ligation, sequencing); 10 mM Tris-HCl pH 7.5, 50 mM NaCl, 1 mM DTT, 4% glycerol, room temperature, 30 min; GST-TFs on glutathione beads, 16-mer random dsDNA library, 0.1% formaldehyde crosslink after washing; high values mean tight binding
For one assay, the target named is T1, FEV (Homo sapiens, UniProt Q99581 1-238).
T1 sequence: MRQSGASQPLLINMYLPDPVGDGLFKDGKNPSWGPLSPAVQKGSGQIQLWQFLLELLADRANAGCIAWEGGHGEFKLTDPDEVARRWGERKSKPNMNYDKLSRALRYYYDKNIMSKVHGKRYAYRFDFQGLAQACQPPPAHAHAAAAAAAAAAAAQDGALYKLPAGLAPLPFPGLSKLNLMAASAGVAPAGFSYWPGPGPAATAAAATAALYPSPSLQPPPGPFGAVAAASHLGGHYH
The settings on record: protein: recombinant; tags: N-terminal GST; dsDNA, one strand shown. Summed up:
(§1)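 Human transcription factors were made in yeast as GST fusions, captured on glutathione beads and barcoded with DNA. With a tag-only sample included, the pool was incubated with 200 nmole of a random double-stranded 16-mer DNA library in Tris/NaCl/DTT/glycerol buffer at room temperature for 30 min, then crosslinked with 0.1% formaldehyde after washing, ligated by proximity, amplified and sequenced. For binding signal, each hexamer's read frequency for a factor is divided by its frequency for the tag-only sample.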

The next assay has as its target ETV5 (Homo sapiens, UniProt P41161 1-510). The settings on record: protein: recombinant; tags: N-terminal GST; dsDNA, one strand shown. Summed up:
as §1

Another assay concerns the target HSF1 (Homo sapiens, UniProt Q00613 1-529). The settings on record: protein: recombinant; tags: N-terminal GST; chain copies: 3; dsDNA, one strand shown. The essentials: as §1
The target of a further assay is T2, SPIC (Homo sapiens, UniProt Q8N5J4 1-248).
T2 sequence: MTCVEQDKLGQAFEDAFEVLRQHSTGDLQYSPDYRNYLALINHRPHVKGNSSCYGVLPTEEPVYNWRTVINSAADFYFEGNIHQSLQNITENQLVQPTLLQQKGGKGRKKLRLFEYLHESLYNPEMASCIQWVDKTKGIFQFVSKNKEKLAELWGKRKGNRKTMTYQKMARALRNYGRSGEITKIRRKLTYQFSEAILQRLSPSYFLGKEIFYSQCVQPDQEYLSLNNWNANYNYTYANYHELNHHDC
The settings on record: protein: recombinant; tags: N-terminal GST; dsDNA, one strand shown. Summed up: as §1

The target in another assay is ELF4 (Homo sapiens, UniProt Q99607 1-663). Particulars: protein: recombinant; tags: N-terminal GST; dsDNA, one strand shown. The essentials: as §1
The target in another assay is T3, ELK4 (Homo sapiens, UniProt P28324-2 1-405).
T3 sequence: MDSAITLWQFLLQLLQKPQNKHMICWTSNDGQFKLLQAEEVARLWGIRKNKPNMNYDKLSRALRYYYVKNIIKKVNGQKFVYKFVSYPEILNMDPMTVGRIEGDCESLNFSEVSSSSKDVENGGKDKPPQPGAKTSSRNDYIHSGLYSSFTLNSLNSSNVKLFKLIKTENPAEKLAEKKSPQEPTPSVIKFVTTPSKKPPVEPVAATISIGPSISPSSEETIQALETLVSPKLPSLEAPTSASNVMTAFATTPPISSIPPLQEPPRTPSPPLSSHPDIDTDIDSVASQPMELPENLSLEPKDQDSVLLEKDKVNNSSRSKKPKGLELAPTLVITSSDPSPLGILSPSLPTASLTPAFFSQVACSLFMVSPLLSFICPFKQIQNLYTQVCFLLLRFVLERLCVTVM
The settings on record: protein: recombinant; tags: N-terminal GST; dsDNA, one strand shown. The essentials:
as §1

The next assay concerns the target T4, ETV2 (Homo sapiens, UniProt O00321 1-342).
T4 sequence: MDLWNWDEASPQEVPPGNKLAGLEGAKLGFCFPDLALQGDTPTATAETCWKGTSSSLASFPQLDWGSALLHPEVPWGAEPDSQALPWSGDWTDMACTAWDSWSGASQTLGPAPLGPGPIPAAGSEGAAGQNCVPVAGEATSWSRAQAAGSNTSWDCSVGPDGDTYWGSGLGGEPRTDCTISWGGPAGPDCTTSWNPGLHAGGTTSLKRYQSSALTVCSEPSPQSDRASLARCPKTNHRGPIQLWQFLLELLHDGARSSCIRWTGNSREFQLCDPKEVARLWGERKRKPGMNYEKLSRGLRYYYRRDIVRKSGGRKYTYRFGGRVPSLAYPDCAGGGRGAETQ
The settings on record: protein: recombinant; tags: N-terminal GST; dsDNA, one strand shown. The essentials: as §1

Another assay addresses T5, ELF3 (Homo sapiens, UniProt P78545 1-371).
T5 sequence: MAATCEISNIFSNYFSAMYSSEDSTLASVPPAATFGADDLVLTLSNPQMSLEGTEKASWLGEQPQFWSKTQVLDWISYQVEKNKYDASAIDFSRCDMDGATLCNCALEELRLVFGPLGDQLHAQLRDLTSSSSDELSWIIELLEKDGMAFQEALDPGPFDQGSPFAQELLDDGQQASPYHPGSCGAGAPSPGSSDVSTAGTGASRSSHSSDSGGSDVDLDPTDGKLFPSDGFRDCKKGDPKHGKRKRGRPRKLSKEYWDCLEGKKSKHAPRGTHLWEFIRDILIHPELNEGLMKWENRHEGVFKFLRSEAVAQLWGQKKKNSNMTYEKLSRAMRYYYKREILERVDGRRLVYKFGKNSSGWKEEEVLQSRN
The settings on record: protein: recombinant; tags: N-terminal GST; dsDNA, one strand shown. The essentials:
as §1

For the next assay, the target named is CRX (Homo sapiens, UniProt O43186 1-299). Particulars: protein: recombinant; tags: N-terminal GST; dsDNA, one strand shown. The essentials:
as §1

The next assay addresses ETV1 (Homo sapiens, UniProt P50549 1-477). The settings on record: protein: recombinant; tags: N-terminal GST; dsDNA, one strand shown. Summed up:
as §1

The next assay deals with T6, ERF (Homo sapiens, UniProt P50548 1-548).
T6 sequence: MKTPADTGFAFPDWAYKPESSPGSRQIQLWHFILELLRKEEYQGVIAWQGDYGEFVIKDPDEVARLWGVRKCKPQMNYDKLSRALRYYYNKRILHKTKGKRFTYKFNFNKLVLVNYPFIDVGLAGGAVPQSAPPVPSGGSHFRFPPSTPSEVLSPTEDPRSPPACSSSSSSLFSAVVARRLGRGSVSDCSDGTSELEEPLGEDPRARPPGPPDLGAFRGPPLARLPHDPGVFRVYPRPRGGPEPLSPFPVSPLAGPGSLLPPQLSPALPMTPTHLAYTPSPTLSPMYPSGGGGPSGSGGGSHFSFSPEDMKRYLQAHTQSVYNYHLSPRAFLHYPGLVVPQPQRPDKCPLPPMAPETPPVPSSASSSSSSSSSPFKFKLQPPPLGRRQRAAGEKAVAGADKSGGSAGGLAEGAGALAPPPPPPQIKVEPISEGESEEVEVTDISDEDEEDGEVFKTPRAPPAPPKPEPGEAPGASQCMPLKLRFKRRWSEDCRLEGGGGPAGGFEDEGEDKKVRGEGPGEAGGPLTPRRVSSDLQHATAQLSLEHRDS
The settings on record: protein: recombinant; tags: N-terminal GST; dsDNA, one strand shown. Summed up: as §1

Another assay concerns the target T7, ETV3L (Homo sapiens, UniProt Q6ZN32 1-361).
T7 sequence: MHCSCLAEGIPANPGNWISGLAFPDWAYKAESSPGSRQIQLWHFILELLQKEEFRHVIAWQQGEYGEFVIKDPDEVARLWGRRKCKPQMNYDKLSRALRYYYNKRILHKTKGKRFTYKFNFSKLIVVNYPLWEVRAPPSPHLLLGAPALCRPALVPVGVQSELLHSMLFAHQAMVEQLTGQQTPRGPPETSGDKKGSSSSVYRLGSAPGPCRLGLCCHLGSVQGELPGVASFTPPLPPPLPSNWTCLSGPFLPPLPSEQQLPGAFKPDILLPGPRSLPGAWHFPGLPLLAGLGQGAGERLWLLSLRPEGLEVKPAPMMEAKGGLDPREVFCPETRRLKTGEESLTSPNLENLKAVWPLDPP
Particulars: protein: recombinant; tags: N-terminal GST; dsDNA, one strand shown. Summed up: as §1

A further assay addresses T8, ETS2 (Homo sapiens, UniProt P15036 1-469).
T8 sequence: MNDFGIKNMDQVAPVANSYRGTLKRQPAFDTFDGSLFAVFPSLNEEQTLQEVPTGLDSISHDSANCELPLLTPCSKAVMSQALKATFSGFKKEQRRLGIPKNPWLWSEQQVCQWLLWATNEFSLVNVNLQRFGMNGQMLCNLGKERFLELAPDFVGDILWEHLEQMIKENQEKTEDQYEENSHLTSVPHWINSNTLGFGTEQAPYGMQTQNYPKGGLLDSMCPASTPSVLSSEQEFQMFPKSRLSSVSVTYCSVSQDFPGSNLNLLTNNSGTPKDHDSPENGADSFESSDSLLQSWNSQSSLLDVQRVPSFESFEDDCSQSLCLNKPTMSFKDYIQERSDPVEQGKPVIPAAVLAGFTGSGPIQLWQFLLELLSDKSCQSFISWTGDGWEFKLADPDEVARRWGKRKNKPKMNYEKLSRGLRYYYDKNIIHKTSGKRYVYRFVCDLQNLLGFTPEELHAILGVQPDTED
The settings on record: protein: recombinant; tags: N-terminal GST; dsDNA, one strand shown. The essentials:
as §1

A further assay concerns the target T9, SPDEF (Homo sapiens, UniProt O95238 1-335).
T9 sequence: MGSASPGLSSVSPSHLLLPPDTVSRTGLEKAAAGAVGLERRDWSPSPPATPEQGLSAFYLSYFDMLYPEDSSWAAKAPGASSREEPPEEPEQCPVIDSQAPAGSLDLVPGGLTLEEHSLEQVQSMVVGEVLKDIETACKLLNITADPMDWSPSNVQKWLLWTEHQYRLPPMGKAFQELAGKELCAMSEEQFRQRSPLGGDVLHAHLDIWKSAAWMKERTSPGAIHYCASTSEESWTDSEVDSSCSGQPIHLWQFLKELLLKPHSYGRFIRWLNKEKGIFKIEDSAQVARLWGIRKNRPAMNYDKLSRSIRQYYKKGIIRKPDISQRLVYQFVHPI
Particulars: protein: recombinant; tags: N-terminal GST; dsDNA, one strand shown. Summed up: as §1

A further assay has as its target T10, ETV7 (Homo sapiens, UniProt Q9Y603 1-341).
T10 sequence: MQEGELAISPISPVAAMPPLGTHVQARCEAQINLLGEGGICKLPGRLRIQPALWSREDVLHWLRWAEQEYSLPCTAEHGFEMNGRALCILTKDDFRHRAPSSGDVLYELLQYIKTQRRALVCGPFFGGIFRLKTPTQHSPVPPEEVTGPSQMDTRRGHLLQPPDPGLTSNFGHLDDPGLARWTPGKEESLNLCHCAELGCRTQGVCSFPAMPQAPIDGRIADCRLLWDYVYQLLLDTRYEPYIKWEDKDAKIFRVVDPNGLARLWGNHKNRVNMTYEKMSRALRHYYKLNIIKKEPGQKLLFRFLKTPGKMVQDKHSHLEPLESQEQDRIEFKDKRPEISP
Particulars: protein: recombinant; tags: N-terminal GST; dsDNA, one strand shown. Summed up: as §1

Another assay addresses T11, ELF5 (Homo sapiens, UniProt Q9UKW6-2 1-255).
T11 sequence: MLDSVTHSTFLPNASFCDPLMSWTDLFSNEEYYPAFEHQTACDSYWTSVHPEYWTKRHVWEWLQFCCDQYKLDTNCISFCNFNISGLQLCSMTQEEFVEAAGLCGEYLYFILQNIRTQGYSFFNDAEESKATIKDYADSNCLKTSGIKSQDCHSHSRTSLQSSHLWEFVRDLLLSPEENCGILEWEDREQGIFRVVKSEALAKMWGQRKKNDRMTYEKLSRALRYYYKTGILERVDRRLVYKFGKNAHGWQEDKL
Particulars: protein: recombinant; tags: N-terminal GST; dsDNA, one strand shown. Summed up:
as §1

Another assay deals with T12, ETV3 (Homo sapiens, UniProt P41162-2 1-143).
T12 sequence: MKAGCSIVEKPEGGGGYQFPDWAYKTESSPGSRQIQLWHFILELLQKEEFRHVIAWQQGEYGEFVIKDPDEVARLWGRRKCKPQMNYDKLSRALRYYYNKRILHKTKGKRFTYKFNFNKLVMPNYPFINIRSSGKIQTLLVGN
Particulars: protein: recombinant; tags: N-terminal GST; dsDNA, one strand shown. The essentials:
as §1

In a further assay the target is ETV6 (Homo sapiens, UniProt P41212 1-452). The settings on record: protein: recombinant; tags: N-terminal GST; dsDNA, one strand shown. The essentials: as §1

From publication PMC7862700, “An all-to-all approach to the identification of sequence-specific readers for epigenetic DNA modifications on cytosine” come the findings set out here.

Sequence of ETV6 (P41212 whole entry): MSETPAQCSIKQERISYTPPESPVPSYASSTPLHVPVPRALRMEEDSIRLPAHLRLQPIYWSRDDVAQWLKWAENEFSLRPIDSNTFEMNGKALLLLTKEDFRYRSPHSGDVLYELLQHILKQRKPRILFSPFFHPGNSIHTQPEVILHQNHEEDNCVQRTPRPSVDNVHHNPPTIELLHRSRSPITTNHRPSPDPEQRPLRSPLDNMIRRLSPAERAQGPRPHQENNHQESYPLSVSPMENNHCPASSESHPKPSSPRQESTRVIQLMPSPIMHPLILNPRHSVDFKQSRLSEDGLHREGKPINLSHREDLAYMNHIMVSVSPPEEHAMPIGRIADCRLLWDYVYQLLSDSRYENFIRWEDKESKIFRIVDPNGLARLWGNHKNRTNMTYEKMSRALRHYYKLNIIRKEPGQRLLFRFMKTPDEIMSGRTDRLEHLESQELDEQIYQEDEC
Sequence of ETV5 (P41161 whole entry): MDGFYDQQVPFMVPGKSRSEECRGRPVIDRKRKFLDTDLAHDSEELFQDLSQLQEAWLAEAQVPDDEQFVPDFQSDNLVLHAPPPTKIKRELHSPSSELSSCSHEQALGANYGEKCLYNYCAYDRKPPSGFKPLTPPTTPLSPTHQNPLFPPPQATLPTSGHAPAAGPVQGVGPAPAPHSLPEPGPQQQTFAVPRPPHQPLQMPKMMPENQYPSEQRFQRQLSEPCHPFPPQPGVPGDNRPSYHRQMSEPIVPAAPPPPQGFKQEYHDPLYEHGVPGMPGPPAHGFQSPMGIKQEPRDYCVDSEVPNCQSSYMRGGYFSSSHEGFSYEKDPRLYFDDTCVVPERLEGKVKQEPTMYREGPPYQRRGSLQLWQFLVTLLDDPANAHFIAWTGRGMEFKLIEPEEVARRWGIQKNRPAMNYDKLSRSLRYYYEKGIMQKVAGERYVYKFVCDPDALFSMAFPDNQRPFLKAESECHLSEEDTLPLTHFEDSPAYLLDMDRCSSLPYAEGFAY
Sequence of ELF4 (Q99607 whole entry): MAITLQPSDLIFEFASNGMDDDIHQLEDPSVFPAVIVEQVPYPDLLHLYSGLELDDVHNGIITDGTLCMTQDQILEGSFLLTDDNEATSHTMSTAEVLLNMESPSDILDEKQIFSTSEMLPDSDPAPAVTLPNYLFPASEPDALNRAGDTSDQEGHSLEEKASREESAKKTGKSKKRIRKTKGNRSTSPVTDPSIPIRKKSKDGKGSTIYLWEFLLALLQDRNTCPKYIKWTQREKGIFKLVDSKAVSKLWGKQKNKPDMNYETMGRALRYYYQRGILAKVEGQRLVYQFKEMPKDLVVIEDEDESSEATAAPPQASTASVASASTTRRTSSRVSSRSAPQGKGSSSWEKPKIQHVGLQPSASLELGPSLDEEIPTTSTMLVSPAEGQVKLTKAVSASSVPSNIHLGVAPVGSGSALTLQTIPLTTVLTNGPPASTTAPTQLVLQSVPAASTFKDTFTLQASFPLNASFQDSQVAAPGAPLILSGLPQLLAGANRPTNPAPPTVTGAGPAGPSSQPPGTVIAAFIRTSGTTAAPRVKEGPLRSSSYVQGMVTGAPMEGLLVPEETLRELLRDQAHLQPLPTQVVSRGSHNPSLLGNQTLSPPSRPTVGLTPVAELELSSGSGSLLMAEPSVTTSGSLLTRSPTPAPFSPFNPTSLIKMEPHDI
Sequence of ETV1 (P50549 whole entry): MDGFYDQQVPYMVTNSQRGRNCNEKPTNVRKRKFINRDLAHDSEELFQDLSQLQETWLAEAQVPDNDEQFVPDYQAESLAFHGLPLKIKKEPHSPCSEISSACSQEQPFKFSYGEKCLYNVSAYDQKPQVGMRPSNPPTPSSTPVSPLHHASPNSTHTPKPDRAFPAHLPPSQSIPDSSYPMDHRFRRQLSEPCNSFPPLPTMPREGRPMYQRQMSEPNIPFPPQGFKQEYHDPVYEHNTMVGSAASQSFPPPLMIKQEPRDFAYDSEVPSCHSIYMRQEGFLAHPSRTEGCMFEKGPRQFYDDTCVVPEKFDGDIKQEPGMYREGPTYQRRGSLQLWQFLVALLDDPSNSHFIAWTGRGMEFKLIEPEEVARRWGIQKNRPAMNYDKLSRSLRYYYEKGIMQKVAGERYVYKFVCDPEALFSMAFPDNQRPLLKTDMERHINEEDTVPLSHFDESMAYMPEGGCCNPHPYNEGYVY
Sequence of CRX (O43186 whole entry): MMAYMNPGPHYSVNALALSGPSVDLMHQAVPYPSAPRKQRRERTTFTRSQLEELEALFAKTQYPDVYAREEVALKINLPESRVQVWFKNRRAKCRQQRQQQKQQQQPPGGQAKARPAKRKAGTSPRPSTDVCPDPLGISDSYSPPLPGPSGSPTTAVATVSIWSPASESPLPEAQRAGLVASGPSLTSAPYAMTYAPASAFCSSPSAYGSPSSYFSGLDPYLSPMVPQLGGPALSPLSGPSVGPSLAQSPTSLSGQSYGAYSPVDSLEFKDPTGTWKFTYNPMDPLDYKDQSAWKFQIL
Sequence of HSF1 (Q00613 whole entry): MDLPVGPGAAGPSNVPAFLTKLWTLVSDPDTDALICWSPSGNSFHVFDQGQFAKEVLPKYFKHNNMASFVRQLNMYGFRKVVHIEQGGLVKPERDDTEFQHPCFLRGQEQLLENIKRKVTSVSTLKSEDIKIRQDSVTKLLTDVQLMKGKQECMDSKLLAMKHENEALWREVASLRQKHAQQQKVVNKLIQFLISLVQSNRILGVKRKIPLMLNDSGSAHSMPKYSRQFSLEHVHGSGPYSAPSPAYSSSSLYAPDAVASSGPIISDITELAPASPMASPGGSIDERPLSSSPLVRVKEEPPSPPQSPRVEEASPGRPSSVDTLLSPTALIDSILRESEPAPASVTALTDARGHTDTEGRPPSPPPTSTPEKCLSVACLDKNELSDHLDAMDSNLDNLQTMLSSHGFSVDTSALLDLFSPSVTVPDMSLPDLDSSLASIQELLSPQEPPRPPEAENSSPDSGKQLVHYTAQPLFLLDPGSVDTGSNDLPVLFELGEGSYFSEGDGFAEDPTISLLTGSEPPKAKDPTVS

Take ACATTT: the binding signal with FEV is 1.46 fold enrichment (6-mer frequency, TF over GST control); in the assay with ETV5, 1.44 fold enrichment (6-mer frequency, TF over GST control); in the assay with HSF1 it was 1.3 fold enrichment (6-mer frequency, TF over GST control); with SPIC, 1.25 fold enrichment (6-mer frequency, TF over GST control); with ELF4, 1.41 fold enrichment (6-mer frequency, TF over GST control); with ELK4 it was 1.36 fold enrichment (6-mer frequency, TF over GST control). Also, the binding signal in the assay with ETV2 was 1.68 fold enrichment (6-mer frequency, TF over GST control); with ELF3 it was 1.6 fold enrichment (6-mer frequency, TF over GST control); with CRX, 1.16 fold enrichment (6-mer frequency, TF over GST control); with ETV1 it was 1.43 fold enrichment (6-mer frequency, TF over GST control); with ERF it was 1.54 fold enrichment (6-mer frequency, TF over GST control); with ETV3L, 1.49 fold enrichment (6-mer frequency, TF over GST control). The binding signal with ETS2 was 1.42 fold enrichment (6-mer frequency, TF over GST control); with SPDEF it was 1.41 fold enrichment (6-mer frequency, TF over GST control); with ETV7 it was 1.46 fold enrichment (6-mer frequency, TF over GST control); with ELF5, 1.59 fold enrichment (6-mer frequency, TF over GST control); in the assay with ETV3, 1.56 fold enrichment (6-mer frequency, TF over GST control); with ETV6, 1.56 fold enrichment (6-mer frequency, TF over GST control).
